Screening data deposited in PubChem by National Center for Advancing Translational Sciences (NCATS).
BLM inh – qHTS Assay for Inhibitors of Bloom's syndrome helicase (BLM); hit rate 0.2% among 350,000; recombinant BLM DNA unwinding, fluorescence dequenching; AID 2528, 2010; Potency, µM (titrated, usually from 56.1 µM), without a hit: at the highest dose activity change, negative = inhibition, most hits filed as inhibitors; RecQ-like DNA helicase BLM (Homo sapiens), P54132;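 note: plate controls were vehicle for no effect and no enzyme for full effect; nearly all actives have a fitted effect of over 35% in size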
KDM4E inh – qHTS Assay for Inhibitors of Human Jumonji Domain Containing 2E (JMJD2E); Lysine-specific demethylase 4E (Homo sapiens), B2RXH2; JMJD2E catalytic domain, FDH-coupled NADH fluorescence (FDH is formaldehyde dehydrogenase); Potency, µM (highest dose often 57.1 µM), for inactives: top-dose activity change, negative = inhibition, most hits filed as inhibitors; hit rate 1.6% among 230,000; AID 2147, 2009; active = well fitted inhibition curve with a large enough effect, not every such curve was filed as active; inconclusive = small, poorly fitted or top-dose-only effect, or another doubt; inactive = no such curve, though single readings can be large or run the other way;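 note: 0% = wells with enzyme and -100% = buffer wells without enzyme; nearly all actives have a fitted effect of over 50% in size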
Target sequence (B2RXH2 1-337 limits assumed): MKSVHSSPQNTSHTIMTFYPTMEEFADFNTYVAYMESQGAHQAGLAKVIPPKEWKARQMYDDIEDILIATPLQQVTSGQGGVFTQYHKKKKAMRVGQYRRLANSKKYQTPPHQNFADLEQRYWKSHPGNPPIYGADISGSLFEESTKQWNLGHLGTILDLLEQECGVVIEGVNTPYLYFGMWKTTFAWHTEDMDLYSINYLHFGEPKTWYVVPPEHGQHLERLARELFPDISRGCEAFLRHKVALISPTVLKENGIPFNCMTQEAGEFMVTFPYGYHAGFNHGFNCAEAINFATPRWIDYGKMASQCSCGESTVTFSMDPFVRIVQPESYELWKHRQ
PKM2 activator – qHTS Assay for Activators of Human Muscle isoform 2 Pyruvate Kinase | Pyruvate kinase PKM (Homo sapiens), P14618 | purified PKM2, Kinase-Glo ATP luminescence, activation; response scale: 0% is enzyme alone, no compound | Potency, µM (series often up to 57.5 µM), without a hit: top-dose activation, actives largely listed as activators | hit rate 0.34% among 260,000 | AID 1631, 2009; note: nearly all actives have a fitted effect of over 55% in size
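ATP formation by purified human PK-M2, quantified via coupled luciferase luminescence after 1 h at room temperature with 0.1 mM ADP and 0.5 mM PEP final.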
RECQ1 inh-1 – qHTS Assay for Inhibitors of RecQ-Like Dna Helicase 1 (RECQ1); hit rate 0.54% among 240,000; RECQ1 DNA unwinding, red fluorescence kinetic read; ATP-dependent DNA helicase Q1 (Homo sapiens), P46063; Potency, µM (top dose mostly 57.3 µM), for inactives: top-dose activity, negative = inhibition, most hits filed as inhibitors; AID 2549, 2010;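 note: plate controls were vehicle for no effect and no enzyme for full effect; nearly all actives have a fitted effect of over 30% in size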
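50 nM RECQ1T1 preincubated 15 min with compound in Tris pH 8.0 buffer with MgCl2, DTT, Tween-20 and 2.5 ug/ml poly(dI-dC); started with 200 nM TAMRA/BHQ-2 forked duplex and 2 mM ATP. Unwinding read as fluorescence (525/598 nm), two reads 2 h apart.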
APE1 inh – qHTS Assay for Inhibitors of the Human Apurinic/apyrimidinic Endonuclease 1 (APE1); Potency, µM (highest dose often 65.8 µM), inactives show at the highest dose activity change, negative = inhibition, most hits filed as inhibitors; AID 2517, 2012; recombinant APE1, TAMRA/BHQ-2 abasic DNA cleavage fluorescence; hit rate 0.35% among 350,000;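 note: plate controls were vehicle for no effect and reference inhibitor for full effect; nearly all actives have a fitted effect of over 55% in size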
Target sequence (P27695 whole entry, looked up): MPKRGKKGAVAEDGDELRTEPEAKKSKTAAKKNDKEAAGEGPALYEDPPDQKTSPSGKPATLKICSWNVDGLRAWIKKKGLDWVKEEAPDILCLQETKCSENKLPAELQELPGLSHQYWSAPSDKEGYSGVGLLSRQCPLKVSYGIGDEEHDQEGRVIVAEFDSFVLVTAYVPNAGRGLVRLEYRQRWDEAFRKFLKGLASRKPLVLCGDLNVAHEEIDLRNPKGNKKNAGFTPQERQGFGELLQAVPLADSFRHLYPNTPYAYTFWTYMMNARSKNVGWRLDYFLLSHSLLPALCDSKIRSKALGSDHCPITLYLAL
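Readout is kinetic fluorescence (ex 525, em 598 nm) from cleavage of 50 nM TAMRA/BHQ-2 THF abasic duplex by 0.75 nM APE1, compound added 15 min beforehand at RT.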
RECQ1 inh conf – Confirmation qHTS Assay for Inhibitors of RecQ-Like Dna Helicase 1 (RECQ1); shares compounds with RECQ1 inh-1; RECQ1 helicase DNA unwinding, fluorescence; Potency, µM (top dose mostly 229 µM), inactives show at the highest dose activity change, negative = inhibition, most hits filed as inhibitors; hit rate 28% among 610; AID 2708, 2010; note: nearly all actives have a fitted effect of over 45% in size
RECQ1 ADP FP – Counterscreen for RECQ1 Inhibitors: ADP Fluorescence Polarization Displacement Assay | hit rate 27% among 530 | AID 2711, 2010 | shares compounds with RECQ1 inh-1 | Potency, µM (highest dose often 228 µM), for inactives: top-dose activity change, negative = inhibition, actives largely listed as inhibitors | ADP fluorescence polarization displacement counterscreen; note: nearly all actives have a fitted effect of over 45% in size
RECQ1 inh-2 – Confirmation qHTS Assay for Inhibitors of RecQ-Like Dna Helicase 1 (RECQ1) - Round 2 Cherry Picks. recombinant RECQ1 DNA unwinding, red fluorescence. hit rate 15% among 1,100. Potency, µM (top dose mostly 119 µM), for the others: top-dose activity, negative = inhibition, hits mostly inhibitors. shares compounds with RECQ1 inh-1. AID 504841, 2011; note: nearly all actives have a fitted effect of over 50% in size
An asterisk follows results filed as active; [ ] = another dose, or the depositor's remark. The entries come from a sample that favours hits as a whole. Unless noted, calls come from the whole dose curve; as a rule, active = well fitted curve in the direction sought with a large enough effect; inconclusive = small, poorly fitted or top-dose-only effect, or another doubt; inactive = no such curve, though single readings can be large; an effect the other way counts as inactive or inconclusive. Unless noted, % is set by controls: 0 for no effect and ±100 for the full control effect; potency is the fitted concentration of half-maximal effect.

How did O=C(Nc1cc2c(oc1=O)CCCC2=O)c1ccc(Cl)cc1 do in these assays?
BLM inh: inconclusive; KDM4E inh: -10.3%; PKM2 activator: 0.5%; RECQ1 inh-1: 14.1µM*; APE1 inh: inconclusive; RECQ1 inh conf: 14.1µM*; RECQ1 ADP FP: inconclusive

What do the screens show for `COc1cccc(/C=N/Nc2nc3ccccc3n3cnnc23)c1`?
BLM inh: 3.7%; KDM4E inh: -2.9%; PKM2 activator: 9.1%; RECQ1 inh-1: -2.6%; APE1 inh: -4.5%

What do the screens show for `CNc1ccc(/C=C(\CCC(=O)O)c2nc3ccccc3s2)cc1[N+](=O)[O-]`?
BLM inh: -29.3%; KDM4E inh: 2.7%; PKM2 activator: 1.8%; RECQ1 inh-1: 35.5µM*; APE1 inh: 35.5µM*; RECQ1 inh-2: 31.6µM*

What do the screens show for `COc1cccc(/C=N/Nc2nc3ccccc3n3cnnc23)c1O`?
BLM inh: -11.1%; KDM4E inh: 28.2µM*; PKM2 activator: -9.3%; RECQ1 inh-1: 5.01µM*; APE1 inh: 1.5%; RECQ1 inh conf: -4.7%[114 µM]

Results for O=C1NC(=O)/C(=C\c2ccc(O)cc2O)S1 ?
BLM inh: -22.7%; KDM4E inh: 15.8µM*; PKM2 activator: 17.2%; RECQ1 inh-1: 22.4µM*; APE1 inh: 3.98µM*; RECQ1 inh-2: 12.6µM*

Results for CCCCOc1ccccc1CC1C(=O)Nc2ccc(Br)cc21 (stereo not drawn) ?
BLM inh: -11.8%

How did CC1CCCC(C(=O)O)N1C(=O)CCSSCCC(=O)N1C(C)CCCC1C(=O)O (stereo not drawn) do in these assays?
BLM inh: -2.9%; KDM4E inh: 0.1%; PKM2 activator: -3.1%; RECQ1 inh-1: -5.2%; APE1 inh: -2.3%; RECQ1 inh conf: 6.6%; RECQ1 ADP FP: 4.6%

How did Cc1ccc(C)n1-c1sc2c(c1C(=O)O)CCCC2 do in these assays?
BLM inh: -17.7%; KDM4E inh: -29.9%; PKM2 activator: 0.8%; RECQ1 inh-1: 12.6µM*; APE1 inh: inconclusive; RECQ1 inh conf: 56.2µM*; RECQ1 ADP FP: inconclusive; RECQ1 inh-2: 8.91µM*

Results for O=C(O)[C@H](Cc1c[nH]c2ccccc12)N1C(=O)C2=CCCC=C2C1=O ?
BLM inh: 1.6%; RECQ1 inh-1: -7.4%; APE1 inh: 26.2%

Results for NC(C(=O)O)C(CC(=O)O)c1ccc(Cl)cc1 (stereo not drawn) ?
RECQ1 inh-1: 7.0%; APE1 inh: -4.5%

Results for O=C(O)c1ccc(N2C(=O)/C(=C/c3ccc(-c4ccc([N+](=O)[O-])cc4)o3)C=C2c2ccccc2)cc1 ?
BLM inh: -20.0%; KDM4E inh: 5.4%; PKM2 activator: inconclusive; RECQ1 inh-1: 17.8µM*; APE1 inh: inconclusive; RECQ1 inh conf: 22.4µM*

Results for COc1cc(/C=C2\SC(=S)N(NC(=O)c3ccncc3)C2=O)ccc1O ?
BLM inh: -13.9%; KDM4E inh: 0.1%; PKM2 activator: 0.1%; RECQ1 inh-1: 14.1µM*; APE1 inh: inconclusive; RECQ1 inh conf: 50.1µM*; RECQ1 ADP FP: 78.7%[91.9 µM]

What do the screens show for `COc1cccc(CNC(=O)CCc2c(C)nc3c4c(C)cc(C)nc4nn3c2C)c1`?
BLM inh: -5.5%

How did CCOc1ccc(CNCc2c(C(=O)O)c(C)n(Cc3ccc(C)cc3)c2C)cc1 do in these assays?
BLM inh: 3.8%

Results for COC(=O)C/C=C\[C@@H](C)[C@@H](CO)NS(=O)(=O)c1ccc(C)cc1 ?
BLM inh: 4.0%[12.4 µM]; RECQ1 inh-1: 1.8%[11.5 µM]; APE1 inh: 6.7%[12.4 µM]

How did COc1ccc(N(C)S(=O)(=O)c2ccc3c(c2)CCN3C(=O)CCC(=O)O)cc1 do in these assays?
BLM inh: 0.5%

Results for Cc1ccc(S(C)(=O)=NC(=O)NC(=O)c2c(F)cccc2Cl)cc1 (stereo not drawn) ?
BLM inh: -1.7%; KDM4E inh: 4.2%; PKM2 activator: -1.4%; RECQ1 inh-1: -12.8%; APE1 inh: 0.4%

How did O=S(=O)(O)c1ccc2nc(-c3ccccc3)[nH]c2c1 do in these assays?
BLM inh: 2.6%

What do the screens show for `Nc1cc(Cl)c([N+](=O)[O-])cc1O`?
RECQ1 inh-1: -4.9%; APE1 inh: -2.1%

What do the screens show for `Cc1cc(C)c(NC(=O)CCn2c(=O)c3cccn3c3ccccc32)c(C)c1`?
BLM inh: -11.7%

What do the screens show for `COc1ccc(Cn2nnnc2C(c2cccnc2)N2CCN(c3ccc(O)cc3)CC2)cc1` (stereo not drawn)?
BLM inh: -1.6%; KDM4E inh: -21.6%; PKM2 activator: 2.7%; RECQ1 inh-1: 1.26µM*; APE1 inh: 9.5%; RECQ1 inh conf: 0.4%[114 µM]; RECQ1 ADP FP: 8.2%[91.9 µM]; RECQ1 inh-2: -0.2%

How did C=CCn1c(SCC(=O)NCC2CCCO2)nc2scc(-c3ccco3)c2c1=O (stereo not drawn) do in these assays?
BLM inh: -23.2%; KDM4E inh: 1.0%; PKM2 activator: inconclusive; RECQ1 inh-1: inconclusive; APE1 inh: inconclusive; RECQ1 inh-2: inconclusive

Results for Cc1nn(C)c2nc(NNC(=O)Nc3cc(Cl)nc(Cl)c3)cc(C(C)C)c12 ?
BLM inh: -7.3%; RECQ1 inh-1: -5.5%; APE1 inh: -8.3%
